Assay outcomes from PubChem.
This is a sample that favours compounds with a hit; in the whole collection about 2.7% have one here.
ClpP mod – qHTS Assay for Activators of ClpP | purified B. subtilis ClpP, FRET peptide cleavage, 20 min | Potency, µM (highest dose often 57.5 µM), for the others: at the highest dose activity change, negative = active | ATP-dependent Clp protease proteolytic subunit (Bacillus subtilis (strain 168)), P80244 | 340,000 compounds, 1.9% hits; active = well fitted falling curve with a large enough effect; inconclusive = small, poorly fitted or top-dose-only effect; inactive = no such curve, though single readings can be large or run the other way; also: potency is read from the fitted curve at half-maximal effect; the source files actives as falling curves though it sought activators and does not explain the sign; nearly all actives have a fitted effect of over 65% in size
Target sequence (P80244 whole entry, looked up): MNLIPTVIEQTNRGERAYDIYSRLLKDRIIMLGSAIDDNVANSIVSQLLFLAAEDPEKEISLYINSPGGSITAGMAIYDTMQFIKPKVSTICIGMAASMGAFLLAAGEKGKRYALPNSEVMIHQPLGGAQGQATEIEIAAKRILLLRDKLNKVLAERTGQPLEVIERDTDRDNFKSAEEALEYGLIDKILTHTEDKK
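FRET quenching reversal measured ClpP activation: 10 microg/mL B. subtilis ClpP at pH 8 with the FRET-FV decapeptide, read at 430 nm after 320 nm excitation. The 20-min minus 0-min signal was scaled between DMSO/no-enzyme wells and ADEP (5.8 microM final).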
RXFP1 antag – antagonists of human relaxin receptor RXFP1; 350,000 compounds, 0.59% hits; AID 1259400; Q9HBX9; activity change, negative = inhibition, % at 57.5 µM; HEK293-RXFP1, relaxin-stimulated cAMP HTRF, 30 min; active compounds read low;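 active = activity change of -60% or lower, but not beyond a set lower limit; inconclusive = change between -60% and -40%, or beyond the set limit; inactive = change above -40%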; also: % is scaled to controls: 0 for no effect and ±100 for the full control effect
RXFP1 agonist – RXFP1 (human) receptor agonism. Potency, µM (doses to about 57.5 µM), for inactives: top-dose activation, actives largely listed as activators. Q9HBX9. HEK293T-RXFP1 cAMP TR-FRET, 30 min; response scale: percent of porcine relaxin response, buffer zero. 370,000 compounds, 0.3% hits. AID 2676; active = well fitted activation curve with a large enough effect; inconclusive = small, poorly fitted or top-dose-only effect; also: potency is read from the fitted curve at half-maximal effect; % is scaled to controls: 0 for no effect and ±100 for the full control effect; nearly all actives have a fitted effect of over 60% in size
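HEK293 cells stably expressing RXFP1, treated 30 min at 37C with compounds plus PDE4 inhibitor Ro 20174; cAMP measured by HTRF TR-FRET. Normalized to buffer and 29 nM porcine relaxin; EC50 by Hill fit.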
pAkt inh – blocks phosphorylation of Akt; AID 651550; activity change, % for hits at 50 µM; Neuro2A IGF-stimulated pAkt S473 HTRF, 20 min; active compounds read low; 360,000 compounds, 0.32% hits; in the data active = activity change below about -80%; inconclusive = mostly about -51% to -80%; also: % is scaled to controls: 0 for no effect and ±100 for the full control effect
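Single-point screen (50 µM final compound) in Neuro2A cells stimulated 20 min with 6 nM IGF at 37 deg C. After lysis, Ser473-phosphorylated Akt read by HTRF (ex 330 nm, em 615/665 nm) as the 665/615 ratio.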
gsp antag – gsp mutant antagonism; 340,000 compounds, 0.4% hits; gsp-mutant cells, cAMP HTRF, 30 min; Potency, µM (doses to about 76.9 µM), for inactives: top-dose activity change, negative = inhibition, hits mostly inhibitors; calls by dose curve; cell line not stated here;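 also: intracellular cAMP measured with PDE inhibitor Ro 20-1724 present during compound exposure; potency is read from the fitted curve at half-maximal effect; % is scaled to controls: 0 for no effect and ±100 for the full control effect; nearly all actives have a fitted effect of over 65% in size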
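Cells, 2000/well, grown 16–24 h in DMEM 10% FBS with 0.5 mg/ml G418, then compounds plus […] (300 uM addition stock), 30 min at 37C. cAMP read by HTRF (cAMP-d2 and anti-cAMP antibody-K in lysis buffer) after 30 min RT.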
gsp agonist – activates gsp, the McCune-Albright syndrome mutation. gsp mutant cells, cAMP HTRF, 30 min. Potency, µM (highest dose often 76.9 µM), for inactives: at the top dose activation (cAMP increase), usual class: activators. 340,000 compounds, 0.13% hits; active = well fitted activation curve with a large enough effect; inconclusive = small, poorly fitted or top-dose-only effect, or another doubt; inactive = no such curve, though single readings can be large or run the other way; cell line not stated here;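 also: phosphodiesterase inhibitor Ro 20-1724 added with compounds to block cAMP breakdown; potency is read from the fitted curve at half-maximal effect; nearly all actives have a fitted effect of over 60% in size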
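Cells in DMEM/10% FBS with G418 were pretreated with compounds in DMSO plus […] (300 uM stock) for 30 min at 37C. cAMP was measured by HTRF (cAMP-d2 plus anti-cAMP antibody-K) after 30 min at room temperature.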
Numbers without * were called inactive; i = inactive; ? = inconclusive; . = no result shown; [ ] = dose if it differs, or a comment.

SMILES | ClpP mod | RXFP1 antag | RXFP1 agonist | pAkt inh | gsp antag | gsp agonist
CCOC(=O)/C(N=Nc1c(C)n(C)n(-c2ccccc2)c1=O)=C(\C)O | 0.8% | -3.5 | -0.5% | i | -8.4% | 4.1%
CCn1c(-c2ccccc2Cl)nn(CC(=O)Nc2ccc(OC)cc2)c1=S | -1.6% | -13.3 | 0.5% | -105.8%* | -2.3% | 0.2%
CCC(=O)Nc1c(S(=O)(=O)c2ccc(C)cc2)c2nc3ccccc3nc2n1C(C)c1ccccc1 (stereo not given) | 20µM* | -22.0 | -2.4% | i | -1.8% | -5.2%[15.4 µM]
C#CCSc1nnc(-c2cccc3ccccc23)o1 | 31.6µM* | -6.0 | . | i | ? | -44.1%
C[C@H](CO)N1C[C@H](C)[C@H](CN(C)Cc2ccncc2)Oc2ncc(Br)cc2C1=O | 0.6% | -6.8 | . | i | . | 22.8%
O=C(CCc1ccccc1)Nc1ccc2c(c1)OCCO2 | 28.2µM* | -10.6 | -0.4% | i | 14.9% | ?
CSc1ccc(CCNC(=O)c2ccc(-c3nc(COc4ccc(C)cc4)c(C)o3)cc2)cc1 | -0.1% | -11.5 | 8.1% | . | . | .
O=C(O)CCCCCn1c(SCC(=O)c2ccc(O)c(O)c2)nc2ccsc2c1=O | 7.94µM* | -1.1 | 1.6% | i | -5.4% | 26.5%
Cc1ccc(C)c(NC(=O)c2nnn(CC(=O)Nc3cccc(C)c3C)c2N)c1 | 0.1% | 9.2 | -3.3% | . | . | .
Clc1ccc2[nH]c(-c3ccccc3)cc2c1 | 28.2µM* | -10.7 | -0.1% | i | -14.4% | -3.3%
Cc1ccccc1OCCC(=O)OCC(=O)NCCNC(=O)COC(=O)CCOc1ccccc1C | . | -73.1* | -0.9% | i | -0.6% | 4.6%[15.4 µM]
CCOCCCNC(=O)c1ccc2c(c1)NC(=O)C(CS(=O)(=O)Cc1ccc(F)cc1Cl)N2 (stereo not given) | 7.08µM* | 1.9 | 4.9% | . | . | .
O=C(CSc1ccc(Cl)cc1)N1CCC(c2nc3ccccc3s2)CC1 | -6.2% | -10.6 | -2.9% | i | 31.6µM* | -17.6%
Cc1nnc(Nc2ccc(S(N)(=O)=O)cc2)c2ccccc12 | . | 35.1 | 25.1µM* | i | 22.7% | ?
Cc1ccc(C)c(N2CCN(C(=O)c3cc4c(=O)n(Cc5cccs5)ccc4nc3C)CC2)c1 | ? | -29.6 | -0.9% | . | . | .
CC(C)(C)Cc1nnc(NC(=O)c2ccco2)s1 | -1.0% | 0.9 | 0.6% | i | -12.7% | 18.0%
COc1ccc(CNC(=O)CN2CCC(NC(=O)c3ccc(OC)cc3)CC2)cc1 | . | -8.7 | 0.0% | i | -18.9% | 7.1%[15.4 µM]
C/C=C(\C)NNC(=O)Cc1ccc(OC)cc1 | -2.8% | . | . | . | . | .
Cc1nc(/C=C/c2ccccc2)cc(/C=C/c2ccccc2)n1 | 14.1µM* | -18.5 | -2.7% | i | -5.0% | 2.6%
O=C1C(SC(F)(F)C(F)F)=C(C(F)(F)F)OC2C3C=CC(C3)C12 (stereo not given) | 15.8µM* | 2.2 | 0.3% | i | 2.7% | -16.8%
COc1ccc(C(=O)C2CCCN(C3Cc4ccccc4C3)C2)c(OC)c1 (stereo not given) | . | -64.7* | 0.9% | i | -4.7% | -9.6%[15.4 µM]
CC(C)(C)c1cc(NC(=O)CSc2nnc(N)s2)n(-c2ccccc2)n1 | 28.2µM* | 2.5 | 0.6% | i | -3.5% | -4.7%[15.4 µM]
Clc1ccc2nc(-c3ccncc3)cc(-c3ccccc3)c2c1 | -2.5% | -7.8 | 0.5% | i | 7.8% | -0.5%
O=C(O)c1ccc2ccc3ccccc3c2c1 | -6.5% | 0.2 | . | i | 1.1% | 9.2%
CCSc1nc(N)c(C#N)c(-c2ccco2)c1C#N | ? | 1.9 | 2.3% | i | -4.6% | 4.4%
Cn1c(N)c(C(=O)CN2CCN(S(=O)(=O)c3ccccc3C#N)CC2)c(=O)n(C)c1=O | 10.8% | -6.3 | . | i | . | -64.2%
CCN1CCN(C(c2cc3cc4c(cc3[nH]c2=O)OCO4)c2nnnn2C(C)(C)CC)CC1 (stereo not given) | -23.8% | -10.3 | 4.3% | . | 0.4% | -8.6%
